Test results as given in PubChem BioAssay AID811 (The Scripps Research Institute Molecular Screening Center, 2007).
The campaign covered roughly 16,000 compounds. About 10 (0.06%) were called active. Cut-off read from the data, not from the text of the source: active = inhibition above about 45%; inactive = the rest. What follows is part of a selection rich in actives, with near analogues and random picks from the rest.

Molecular target: Toll-like receptor 4 (Homo sapiens) (UniProt O00206)
Test: blocks binding of human TLR4 to MyD88 (AID 811)
Conditions: Cell-based TLR4-MyD88 binding inhibition assay; at 10 µM; stronger effect = higher value

Chain of Toll-like receptor 4 (Homo sapiens) (O00206 whole entry, looked up): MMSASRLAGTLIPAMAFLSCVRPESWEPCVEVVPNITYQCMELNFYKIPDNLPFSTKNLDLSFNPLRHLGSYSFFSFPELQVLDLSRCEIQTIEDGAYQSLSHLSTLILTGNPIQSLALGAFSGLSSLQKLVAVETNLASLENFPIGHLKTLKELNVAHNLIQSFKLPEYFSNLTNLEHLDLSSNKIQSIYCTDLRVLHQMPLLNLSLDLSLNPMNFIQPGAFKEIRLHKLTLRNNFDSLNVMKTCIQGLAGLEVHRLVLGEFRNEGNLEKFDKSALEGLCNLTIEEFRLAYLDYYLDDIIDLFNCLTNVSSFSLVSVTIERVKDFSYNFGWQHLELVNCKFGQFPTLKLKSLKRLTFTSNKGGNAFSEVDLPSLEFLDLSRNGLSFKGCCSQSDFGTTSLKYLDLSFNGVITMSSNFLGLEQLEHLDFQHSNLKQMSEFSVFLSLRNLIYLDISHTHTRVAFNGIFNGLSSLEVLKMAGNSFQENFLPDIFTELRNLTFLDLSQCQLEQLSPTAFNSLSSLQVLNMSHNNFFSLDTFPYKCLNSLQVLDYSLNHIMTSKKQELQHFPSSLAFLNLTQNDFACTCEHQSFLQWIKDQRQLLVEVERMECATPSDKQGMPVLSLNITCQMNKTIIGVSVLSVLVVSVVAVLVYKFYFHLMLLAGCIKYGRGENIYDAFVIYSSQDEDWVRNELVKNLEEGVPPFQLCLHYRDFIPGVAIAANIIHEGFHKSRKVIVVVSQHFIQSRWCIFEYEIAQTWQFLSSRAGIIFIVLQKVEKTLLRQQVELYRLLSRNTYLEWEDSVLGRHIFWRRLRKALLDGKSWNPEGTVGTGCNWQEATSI

inhibition, inactive:
CC(C)(C)NC(=O)[C@@H]1C[C@@H]2CCCC[C@@H]2CN1C(=O)c1ccno1 2.92%
FC(F)(F)c1cccc(NC(=S)NNc2nccc(C(F)(F)F)n2)c1 14.4%
COc1ccccc1NC(=O)c1ccc(C#Cc2ccccc2)o1 -2.2%
Cn1cc(C(=O)Nc2ccc(F)c(Cl)c2)c(N)n1 -11.3%
O=[N+]([O-])c1ccc2ncccc2c1-n1cccc1 2.94%
CCOC(=O)Cn1sc2nc(C)cc(C)c2c1=O -2.32%
CCCCc1ccc(S(N)(=O)=O)cc1 -0.44%
O=C(Nn1cnnc1)c1cccs1 1.09%
CC(C)CCOS(=O)(=O)c1ccc2c(c1)Cc1cc(S(=O)(=O)OCCC(C)C)ccc1-2 4.69%
CCOC(=O)CNC(=O)CCc1cc(OC)c(OC)c(OC)c1 -5.89%
CCCN(CCC)S(=O)(=O)c1ccc(C(=O)O/N=C(\C)c2ccccc2O)cc1 0.96%
O=c1[nH]c2c(=O)[nH]c(=S)[nH]c2nc1/C=C(\O)c1ccccc1 -4.76%
OCCNc1nc2ccccc2[nH]1 -3.29%
CCOC1=NC(C(F)(F)F)(C(F)(F)F)N=C(N2CCOCC2)O1 0.2%
O=C(CSc1c(F)c(F)c(C(=O)O)c(F)c1F)Nc1cccc(C(F)(F)F)c1 7.76%
CSc1nc(N/C=C(\C#N)C(=O)c2cccs2)n2nc(C)cc2n1 -2.59%
O=C(N/N=C/c1ccc(Cl)cc1Cl)/C(=C/c1cccs1)NC(=O)c1ccccc1 -7.21%
COC(OC)c1ccnc(SCC(=O)Nc2ccc(C(C)C)cc2)n1 -8.52%
O=C(NC(=O)c1ccno1)Nc1ccccc1Cl -1.38%
CC(C)(C)c1ccc(C(=O)CC(N)=O)cc1 -4.12%
CSc1c(C#N)c(N)nc(SCC(=O)c2ccc(OC(F)F)cc2)c1C#N 1.37%
O=C(O)c1onc2ccccc12 -3.17%
CCOC(=O)c1sc(SC)c(-c2ccccc2)c1N 2.9%
CC(=O)OC1=CCC2C3CC[C@@]4(C)CC(OC(C)=O)CCC4(C)C3C(OC(C)=O)CC12C (stereo not given in full) 5.37%
O=c1[nH]c2cc(Cl)c(Cl)cc2n1-c1ccncc1 -5.56%
COc1ccc(OCCC(=O)NNC(=S)Nc2cc(Cl)ccc2Cl)cc1 -3.16%
Cc1cc(/C(N)=N/OC(=O)c2cccs2)c(-c2ccccc2)o1 3.39%
N#CCc1ccc(OC(=O)c2cccnc2)cc1 -3.47%
CCOCCOCCN(CC)c1ccc(N=Nc2c(C#N)cc([N+](=O)[O-])cc2C#N)c(NC(C)=O)c1 -2.49%
O=C(Nc1ccc(I)cc1Cl)C(=S)NCc1cccs1 3.66%
CCN(CCN1C(=O)CCC1=O)c1cccc(NC(C)=O)c1 -4.21%
Oc1ccc(-n2cncn2)cc1 -7.43%
O=C(Oc1ccccc1N1CCCCC1)c1sc2ccccc2c1Cl 4.69%
CCOC(=O)c1cc(Sc2ccccc2N)cc(C(=O)OCC)n1 -13.8%
O=C1C2C3C=CC(O3)C2C(=O)N1OCc1ccc(OC(F)(F)F)cc1 (stereo not given) 4.1%
O=S(=O)(c1ccc(Cl)s1)N1CCN(c2ccccc2)CC1 -1.65%
CC(=O)Nc1ccc(/C(N)=N/O)cc1 1.86%
c1csc(-c2ccc(-c3ccon3)s2)c1 -1.22%
CN(C)c1cccc2c1c(NC(=O)Nc1ccc(OCc3ccccc3)cc1)nn2C -5.12%
Cc1cc(S(=O)(=O)O/N=C(\N)c2snnc2C)cc(C)c1F 11.7%
NS(=O)(=O)c1cc(Br)ccc1I -0.48%
CC(=O)OCC(=O)[C@@]1(O)[C@H](C)CC2C3CCC4=CC(=O)C=CC4(C)C3=CCC21C (stereo not given in full) -5.02%
Cc1nnsc1C(=O)N/N=C/c1ccccc1Cl -4.11%
NC(=O)c1ccccc1OCCOc1ccccc1C(N)=O -25.3%
Cc1ccc(N(C)NC(=O)Nc2ccc(Cl)cc2)nn1 12.1%
O=C(O)CC(CC(=O)N1CCOCC1)c1ccccc1 (stereo not given) -5.3%
Cc1ccc2c(c1)C(=O)C(=O)S2 6.48%
Cc1onc(-c2ccccc2)c1C(=O)Nc1ccc(/C(C#N)=C/c2ccccn2)cc1 -8.57%
CCOC(=O)c1nnc2c(Br)c(C)nn2c1C 0.26%
COC(C)(OC)c1ccc(C#N)c(=S)[nH]1 -5.59%
Cc1c(C)c(C)c(CSC(=N)CC#N)c(C)c1C 1.02%
CC1=NCCNC(C)=C1N1CCOCC1 2.33%
N#CCCN(CCc1ccccn1)S(=O)(=O)c1ccc2c(c1)CCO2 3.85%
Cc1cc(-c2noc(-c3cccs3)n2)no1 -6.63%
O=C(Nc1ccc(OCc2ccccc2)cc1)Nc1ccc2c(c1)C(=O)OC2 -6.75%
O=S(=O)(CCN1CCC(C(F)(F)F)CC1)c1ccccc1 -7.12%
Cc1nc(C(F)(F)F)ccc1C(=O)NC1CCCc2ccccc21 (stereo not given) 0.52%
O=C(CCc1ccc(O)cc1)N/N=C/c1cc(Cl)cc(Cl)c1O -1.07%
Cc1onc(-c2ccccc2)c1CNS(=O)(=O)c1ccc(-c2ccccn2)s1 -0.5%
N/C(Cc1ccc(F)cc1F)=N\OC(=O)c1cccc(C(F)(F)F)c1 2.07%
COc1cccc(OCc2ccccc2)c1C#N -5%
C/C(=N\O)C(C)(C)Nc1ccc(C(C)(C)C)cc1 0.91%
CCOc1ccc(C(N)=O)c(SCC(=O)O)c1 -4.29%
c1ccc(-n2cccc2)c(N2CCCCC2)c1 -11.1%
CCc1ccnc(NS(=O)(=O)c2ccc3c(c2)OCCO3)c1 -7.82%
